Out of some 65,000 compounds screened, about 2,100 (3.2%) showed an effect of 50% or more. The median lay at about -52%. This is one part of a sample in which strong results are shown more often than they occur.
The molecules below were run on Plasmodium falciparum (assay: Screen against P. falciparum Asexual Blood Stage (ABS), at 5uM). Settings: tested at 5 uM.
Type: functional, Dd2

| Structure (SMILES) | INHIBITION [%] |
| --- | --- |
| Cc1cc(C[C@@H]2CCC[C@H]2NCc2ccccc2F)on1 | -4.92 |
| CC(C)NCC1OCCc2cn(C)nc21 (stereo not drawn) | -22.9 |
| Cc1ccc(CN(CCCN2CCOCC2)Cc2cnc(C)n2C)o1 | 55.1 |
| Cc1ccc(C(C)NC(=O)N2CCCN(CC(F)F)CC2)s1 (stereo not drawn) | -73.5 |
| Cc1cnn(C2CN(Cc3nnc(Cc4ccccc4)o3)C2)c1 | 51.8 |
| CCc1noc(C2CCCCN2C(=O)c2ccccc2)n1 (stereo not drawn) | -89.7 |
| Cc1cc(C)c2nc(CN3CCCC(c4cc[nH]n4)C3)cc(O)c2c1 (stereo not drawn) | 54.4 |
| Cc1nc(CN2CC[C@@H](OCC3CC3)[C@@H]2Cc2cccnc2)cs1 | 6.96 |
| O=C(CCc1ccccn1)N1CCCC(n2cncn2)C1 (stereo not drawn) | -46.3 |
| CC(O)CCN(C)S(=O)(=O)Cc1ccc(Br)cc1 (stereo not drawn) | -23.8 |
| CO[C@@H]1CCN(Cc2ccc(C)o2)[C@H]1Cc1ccccc1 | -45.5 |
| Cc1c(CN2CC[C@@H](N3CCC(O)CC3)[C@H](O)C2)[nH]c2ccc(F)cc12 | -21.9 |
| CNc1cc(N2CCCC2CNCc2ccco2)ncn1 (stereo not drawn) | -103 |
| Cc1noc(CS(=O)(=O)C(C)C(=O)N(C)c2ccccc2)n1 (stereo not drawn) | -10 |
| COCC1CCN(c2ccnc3ccsc23)C1 (stereo not drawn) | 45.4 |
| CN(C)c1ncc(CNC(=O)Nc2ccccc2F)n1C | -31 |
| C1CC(c2nnc(CN3CCCC3c3noc(C4CC4)n3)o2)C1 (stereo not drawn) | 53.5 |
| O=C(c1cccc(-n2cccn2)c1)N1CCCOC(Cn2cccn2)C1 (stereo not drawn) | -33.9 |
| Cc1nc(CNC(=O)Nc2ccc3c(c2)CCCN3C)sc1C | 60.4 |
| c1ccc(CN2CCCn3nnc(Cn4cccc4)c3C2)nc1 | -33.7 |
| CC(C)OCCCN1CCCC(c2nc3ccccc3n2C(C)C)C1 (stereo not drawn) | 56 |
| CCCn1ccnc1-c1nccn1CCn1cnnc1 | -36 |
| CC(C)[C@H]1CN(C2Cc3ccccc3C2)C[C@@H]1NS(C)(=O)=O | 34.6 |

| Structure (SMILES) | INHIBITION [%] |
| --- | --- |
| CN1CCOC(CNCc2ccccc2OCc2ccccn2)C1 (stereo not drawn) | 67.7 |
| CN1CCCc2cc(-c3cncn3CC(=O)NC(C)(C)C)ccc21 | -38.6 |
| O=C(NC1CCCC1)O[C@H]1COCCN(c2nc3ccccc3o2)C1 | -59.6 |
| CCCn1nnc2c(sc3nc(N4CCOCC4)c4c(c32)CCC4)c1=O | -102 |
| Cc1cnn(CCNCC(O)COc2ccc(C#N)cc2)c1 (stereo not drawn) | -106 |
| O=S(=O)(c1ccc(-c2cnco2)cc1)N1CCC2(CCCNC2)C1 (stereo not drawn) | 47 |
| CSc1ccc(CNC(c2ccccc2)c2nccn2C)cc1 (stereo not drawn) | -22.4 |
| CC(C1CCN(Cc2ccccc2OC(F)F)CC1)N1CCOCC1 (stereo not drawn) | 9.39 |
| Cc1cnn(C2CN(CC(O)c3ccc(F)cc3)C2)c1 (stereo not drawn) | 57.4 |
| CCCc1ccc(S(=O)(=O)Nc2ccc(=O)n(C)c2)cc1 | -53.7 |
| CCN(Cc1noc(CC(C)C)n1)Cc1cc2ccc(F)cc2[nH]c1=O | -109 |
| Cc1ccc([C@]2(O)CC[C@H]3CN(Cc4cccc(F)c4F)C[C@H]32)nc1 | 45.8 |
| Cc1ccc(NC2CCN(C(=O)c3c(C)nn(C)c3Cl)CC2)nn1 | 62.2 |
| Cc1nc(CN2CCN(C(=O)C(C(C)C)n3cncn3)CC2)cs1 (stereo not drawn) | -61.1 |
| N#Cc1cccc(CN2C(=O)C3(CCNCC3)Nc3ccccc32)c1 | 67.9 |
| COCC1CC2(CCN(Cc3ccc(C)o3)CC2)CN1C(C)C (stereo not drawn) | 34.5 |
| Cc1ccc(C(=O)NCc2ccnc(N3CCN(C)CC3)c2)cn1 | -38.9 |
| Cc1ccc(N(CCC#N)C(=O)CN2CCCC2c2ccsc2)cc1 (stereo not drawn) | 46.2 |
| Cc1ccc(C(CNCc2cnn(C(C)C)c2)N2CCOCC2)s1 (stereo not drawn) | 35.9 |
| COc1cccc(-c2cc(NCCO)nc3[nH]ccc23)n1 | -62.1 |
| Cc1cc(C2CCCN2CCC(=O)N2CCc3sccc3C2)no1 (stereo not drawn) | -1.53 |
| CC(C)c1nc(CN(C)C(=O)c2cn3ccsc3n2)cs1 | -43.1 |
| NC(=O)c1nc2c(s1)CCN(C(=O)Nc1cccc(Cl)c1)CC2 | -91.8 |

| Structure (SMILES) | INHIBITION [%] |
| --- | --- |
| CC1CCCN(Cc2c(C3CC3)n(CC(=O)N(C)C)c3ncccc23)C1 (stereo not drawn) | -59.9 |
| CS(=O)(=O)c1ccc(CN2C[C@@H]3CC[C@H]2CN(c2ncccn2)C3)cc1 | -136 |
| COCCS(=O)(=O)Nc1ccc(-n2cncn2)c(F)c1 | 68.3 |
| Cc1ccc(OC2(C(=O)N(C)Cc3ccoc3)CCNCC2)cc1 | 63.5 |
| NCC(c1ccccc1)N1CCc2sccc2C1 (stereo not drawn) | 57.9 |
| Cc1ccccc1C(=O)Nc1ccc(OC2CCN(C)CC2)cc1 | -41.5 |
| COc1cc(C(C)=O)ccc1OCCNCc1ccco1 | 1.68 |
| c1cc(C2CC2)n2cnc(C3CN(Cc4ccncc4)CCO3)c2c1 (stereo not drawn) | -50 |
| CCCc1ccc(OCCNCc2ccco2)c(OC)c1 | 51.5 |
| CC(C)n1c(=O)c2sccc2n(CC(=O)Nc2ccccc2)c1=O | -27.6 |
| CC(=O)NCCNC(=O)c1cc(COc2ccccc2)[nH]n1 | -173 |
| Cc1cc2[nH]c(CN3CCCCC3c3cccc(F)c3)cc(=O)n2n1 (stereo not drawn) | -64.9 |
| CS(=O)(=O)N1CCN(C(=O)CCn2cccn2)CC1 | -7.11 |
| CC(=O)N1CC[C@H]2[C@H](C[C@@H](Cn3cncn3)N2c2nccs2)C1 | -33.8 |
| Cc1cccc(N2CCOCC3(C2)CN(c2cncnc2)C(=O)CO3)n1 (stereo not drawn) | -66.1 |
| c1cnn(CC2CCCCN2Cc2cn3ccsc3n2)c1 (stereo not drawn) | -19.1 |
| COc1ccc(CN2C[C@@H]3CN(Cc4cccnc4)CCO[C@@H]3C2)cc1 | -76.4 |
| CN(C)CCOCC1CN(Cc2ccsc2)Cc2ccnn2C1 (stereo not drawn) | 38.6 |
| Fc1ccccc1-c1nccnc1C1CCCNC1 (stereo not drawn) | 10.7 |
| Cc1nc(COc2ccc(CNCCn3cccn3)cc2)cs1 | -107 |
| COCCN(C)C[C@H]1C[C@H](CO)CN(C(=O)c2ccc(=O)n(C)c2)C1 | -100 |
| Cc1cccnc1CC(C)Nc1nc(N)nc2c1CCNC2 (stereo not drawn) | -92 |

— ChEMBL document CHEMBL4513216, “Probing the Open Global Health Chemical Diversity Library for Multistage-Active Starting Points for Next-Generation Antimalarials” (ACS Infect Dis, 2020)
